# From PubChem BioAssay
# Abeta rescue: restores growth of yeast expressing A-beta42 peptide. yeast expressing A-beta42, growth rescue, OD600, 48 h; response scale: 0% DMSO, 100% iron-clioquinol control. Potency, µM (doses to about 46.1 µM), actives largely listed as activators. 410,000 tested, 0.063% active. AID 1347071; note: nearly all actives have a fitted effect of over 55% in size
#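 Growth rescue measured by 600 nm absorbance after 48 h yeast culture at 30 C with compound. Values normalized between DMSO and an equimolar ferric chloride plus clioquinol control.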
# TDP43 rescue: rescues yeast growth from TDP-43 toxicity. TDP-43 expressing yeast growth rescue, BacTiter-Glo, 24 h. Potency, µM (doses to about 46.1 µM), without a hit: at the highest dose growth rescue (activation), most hits filed as activators. 410,000 tested, 1.8% active. AID 652104; note: % of control where 0% means no effect; nearly all actives have a fitted effect of over 50% in size
#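 Cell-based yeast growth screen: TDP-43 expression induced in galactose, inoculum OD600=0.02 after raffinose pregrowth to mid-log. Read-out BacTiter-Glo luminescence at 24 hr, 30 deg C; inhibition of toxicity seen as signal increase.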
# Mito fusion act: blocks mitochondrial division or promotes mitochondrial fusion; S. cerevisiae fusion-defective mutant growth rescue, CellTiterGlo 48 h; Potency, µM (series often up to 46.1 µM), without a hit: at the highest dose growth rescue (activation), usual class: activators; 320,000 tested, 0.23% active; AID 485298; note: % of control where 0% means no effect; nearly all actives have a fitted effect of over 45% in size
#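 S. cerevisiae fusion-defective temperature-sensitive mutants (e.g. fzo1-1, mgm1-5) grown 48 h at 37C in YPEG (ethanol/glycerol non-fermentable) medium with 23 nl compound per well; growth rescue read as CellTiterGlo luminescence.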
# FUS yeast rescue: FUS proteinopathy suppression in yeast | S. cerevisiae FUS-expressing, growth rescue, OD600, 24 h | Potency, µM (titrated, usually from 76.6 µM), most hits filed as activators | 390,000 tested, 0.24% active | AID 1347120;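 note: plate controls were DMSO vehicle for no effect and reference control for full effect; nearly all actives have a fitted effect of over 55% in size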
#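 Toxicity suppression screen in FUS-yeast. Cells induced with 2% galactose, starting OD 0.005, treated 24hr at 30C with compounds at multiple final concentrations; growth by OD600.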
# aSyn yeast inh: inhibitors of alpha-synuclein toxicity in yeast. Potency, µM (titrated, usually from 46.1 µM), inactives show top-dose growth rescue (activation), hits mostly activators. Yeast expressing alpha-synuclein, growth rescue, BacTiter-Glo, 24 h. 370,000 tested, 0.14% active; note: % of control where 0% means no effect; nearly all actives have a fitted effect of over 65% in size
#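 Rescue of yeast growth: cells expressing toxic alpha-synuclein, induced in galactose at OD600 0.02, incubated with compound 24 h at 30 C. ATP luminescence quantified growth; inhibitors of toxicity appear as activators.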
# The depositor's hits bear a star; i = inactive; ? = inconclusive; . = no result shown; ! = not confirmed by another sample; [ ] = dose if it differs, or a comment. Most compounds without a hit are left out; they make up all but 2.2% or so of the library. Calls come from the whole dose curve; as a rule, active = well fitted curve in the direction sought with a large enough effect; inconclusive = small, poorly fitted or top-dose-only effect, or another doubt; inactive = no such curve, though single readings can be large; an effect the other way counts as inactive or inconclusive. Potency is the fitted concentration of half-maximal effect.
SMILES,Abeta rescue,TDP43 rescue,Mito fusion act,FUS yeast rescue,aSyn yeast inh
CC(C)OC(=O)NCCOC(=O)Nc1cccc(Cl)c1,i,?,-1%,i,-22%
COC(=O)C(=Cc1ccccc1[N+](=O)[O-])C(=O)OC,i,16µM*,-61%,i,0%
CCCCN(CCCC)CC(O)c1cc(Cl)cc2c1-c1ccc(Cl)cc1C2=Cc1ccc(Cl)cc1 (stereo not given),.,.,.,.,5%
CSc1ccc(-c2cc3c(c4c2ccn4C)C2CCC3O2)cc1 (stereo not given),i,25µM*,.,i,?
COc1ccc(Nc2nc(-c3ccccc3)c3ccccc3n2)cc1,i,23%,25µM*,.,0%
CCN(CC)CC#CCOC(=O)C(O)(c1ccccc1)C1CCCCC1 (stereo not given),i,24%,23µM*!,i,-2%
CCC(C)S(=O)(=O)c1oc(-c2cccs2)nc1S(=O)(=O)c1ccccc1 (stereo not given),i,11µM*,.,i,.
CC1CCC(Nc2ncnc3onc(-c4ccc(F)cc4)c23)CC1 (stereo not given),i,?,.,i,.
CC(C)CN1C(=O)[C@]2(CC(=O)N(C)C2c2ccccc2)c2cc(-n3cc(CCCC#N)nn3)ccc21 (stereo not given in full),.,.,.,i,.
CN1C(=O)C[C@@](C#N)(C(=O)NCc2ccccc2)[C@H]1c1ccccc1,.,.,.,i,.
Cc1ccc(OCc2nc(C#N)c(NCc3ccco3)o2)cc1,i,11µM*,15%,i,15%
CN(C)c1ccnc2sc(C(N)=O)c(N)c12,i,2%,-2%,i,22%
CCOC(=O)c1c(-c2ccccc2)csc1NC(=O)c1nc(S(=O)(=O)CC)ncc1Cl,i,4µM*,.,i,.
CC1=C(C(=O)NCc2ccc(Cl)cc2)C2(CCCCCC2)OC1=O,i,14%,.,i,.
CCc1ccc(S(=O)(=O)Nc2cc3c(cc2C)n(C)c(=O)c(=O)n3C)cc1,i,25%,.,i,.
COc1ccc(CC(=O)NC2CCCc3ccccc32)cc1 (stereo not given),i,18µM*,3%,i,-1%
CCOC(=O)c1c(C)oc2nc(C)nc(NCC3CCN(Cc4ccccc4C)CC3)c12,i,2%,.,i,.
O=[N+]([O-])c1ccccc1CNc1ccc(F)c(Cl)c1,i,18µM*,26%,i,-11%
COc1ccc(-c2nc(CSCC(=O)N3CCN(c4ccccc4F)CC3)c(C)o2)cc1,i,0%,.,?,.
CCCCOc1ccc(C(=O)NCc2nnnn2-c2ccc(C)c(C)c2)cc1,i,20µM*,.,i,.
Cc1cccc(C)c1NC(=O)Cn1nnc(-c2ccncc2)n1,.,.,.,i,.
O=C(Nc1cccc(C(F)(F)F)c1)c1ccc(Cn2cc(Br)cn2)o1,i,13µM*,-1%,i,-12%
CN(C)c1ccc(/C=C/c2ccnc3ccccc23)cc1Br,.,.,.,.,18%
Cn1c(SCc2ccccc2Cl)nnc1-c1cnccn1,i,11µM*,4%,i,-1%
COc1ccc(S(=O)(=O)NCc2cccn2Cc2cc(C)ccc2C)cc1OC,i,35µM*,.,i,.
SMILES,Abeta rescue,TDP43 rescue,Mito fusion act,FUS yeast rescue,aSyn yeast inh
COc1ccc2oc(C(=O)N3CCCc4ccccc43)c(C)c2c1,i,16µM*,?,i,-15%
CC(C)CCNC(=O)C1CCN(C(=O)N2CCOc3ccc(Cl)cc32)CC1,i,0%,.,i,.
O=C(CSc1ccc(-c2ccc(Cl)cc2)nn1)N1CCCc2ccccc21,i,20µM*,?,.,12%
Cc1ccc(NC(=O)c2nc(S(=O)(=O)Cc3ccccc3C)ncc2Cl)cc1C,i,4%,-37%,i,18%
COc1ccc(C=C(C(C)=O)C(=O)c2ccccc2)cc1,i,20µM*,.,i,?
CCOc1ccc2c(c1)-c1c(ssc1=S)C(C)(C)N2,i,22µM*,11%,i,1%
O=C(O)c1ccccc1NC(=O)N1c2ccccc2Sc2ccccc21,i,20µM*,.,i,.
Cc1cc2nc(-c3ccco3)c(Cc3cccc(Cl)c3)n2c(C)c1Br,i,13µM*,.,i,2%
COc1cc(/C=C(/C#N)c2nc(-c3cc4ccccc4oc3=O)cs2)ccc1O,i,2%,.,i,.
COc1ccc(N2CCC(CNC(=S)Nc3cc(C)cc(C)c3)C2)cc1 (stereo not given),?,?,14%,?,5%
Cc1ccc(CNC(=O)c2ccc3oc(=O)n(Cc4ccccc4)c3c2)cc1,i,20%,.,i,.
COc1ccc(C2Nc3ccccc3C(=O)N2Cc2ccccc2)cc1COc1ccc(NC(C)=O)cc1 (stereo not given),.,.,.,16µM*,.
Oc1ccc(Br)cc1-c1cc(-c2ccccc2)n[nH]1,?,25%,16%,i,0%
CCN(CC)C(=O)[C@H]1C[C@H](CC(=O)NCc2ccco2)C(=O)N2CCc3c([nH]c4ccc(Cl)cc34)[C@]12C,i,28%,.,i,11%
CC(CNC(=O)c1csc2c1CCCCC2)c1ccccc1 (stereo not given),i,2%,.,i,.
CCc1ccc2[nH]c(=O)c(CN(Cc3ccco3)Cc3nnnn3Cc3ccco3)cc2c1,.,.,.,.,1%
COc1ccc(-c2nnc(SCC(=O)Nc3ccccc3OC)o2)cc1,i,?,3%,i,-1%
O=C(N/N=C\c1ccc([N+](=O)[O-])o1)C1COc2ccccc2O1 (stereo not given),i,?,7%,i,6%
COC(=O)C1CN(Cc2ccc(OC)cc2)CCS(=O)(=O)N1Cc1ccccc1 (stereo not given),.,.,.,i,.
O=C1CSC(=S)N1c1ccc(F)c(Cl)c1,?,25µM*,14%,i,16%
NNC(=O)c1cc2cc(Oc3ccccc3)ccc2[nH]1,i,10µM*,7%,i,1%
Cc1cccc(C)c1NC(=S)N(Cc1ccccc1)Cc1cccs1,i,35µM*,6%,i,23%
OC(c1ccc(Cl)cc1)c1ncc(-c2ccc(Oc3ccccc3)cc2)[nH]1 (stereo not given),i,20µM*,.,?,-1%
CN1/C(=C/C(=S)NC(=O)C2(C)CC2(Cl)Cl)C(C)(C)c2ccccc21 (stereo not given),10µM*,-11%[1.82 µM],8%,?,-7%
CCOc1ccc(NS(=O)(=O)c2ccc(C(=O)N(C)Cc3cccc(OC)c3OC)cc2)cc1,i,-13%,5%,22µM*,0%
Cc1ccc(C)c(NS(=O)(=O)c2ccc(-c3cnc(C4CC4)o3)cc2)c1,.,32µM*,0%,?,?
CCn1c(/C=C/c2ccc(O)cc2)nc2ccccc2c1=O,i,18µM*,3%,i,2%
C[C@H](O)[C@@H]1CN2CCc3c([nH]c4cccc(-c5ccccc5)c34)[C@@H]2C[C@@H]1N(C)CC1CCCCC1,.,.,.,i,.
